{
  "source": "PubChem BioAssay (NCATS)",
  "note": "Records with an inconclusive call do not appear. Entries that show only a call come without a potency. Calls of active or inactive are those of the source. The call rests on the fitted dose curve; in most records, active means well fitted inhibition curve with a large enough effect; inconclusive means small, poorly fitted or top-dose-only effect; inactive means no such curve, though single readings can be large or run the other way.",
  "data": [
    {"target": "Endonuclease 4 (Escherichia coli (strain K12)) (UniProt P0A6C1)", "assay": "Counterscreen for APE1 Inhibitors: qHTS Validation Assay for Inhibitors of Endonuclease IV (AID 1708); further: potency means the concentration at half of the fitted maximal effect", "details": "E. coli endonuclease IV, DNA cleavage fluorescence; series mostly up to 57.1 µM", "excerpt": "Assay Provider: David M. Wilson, III, National Institute on Aging, NIH\nScreening Center PI: Austin, C.P.\nScreening Center: NIH Chemical Genomics Center [NCGC]\nEscherichia coli endonuclease IV (Endo IV) is the key member of the AP endonuclease superfamily that catalyzes the cleavage of damaged DNA backbone immediately 5' of an AP site. E. coli EndoIV has the same functional activities as human APE1 but has no sequence or structural homology to the human protein. Herein, we utilize E. coli EndoIV to counter screen compound libraries as part of a high-throughput campaign for APE1 inhibitor identification. A concentration-response screen of the LOPAC1280 collection was performed under experimental conditions identical to those used in the APE1 screen.\nInhibition of APE1 activity was screened by utilizing double-stranded short substrate containing tetrahydrofuran (THF) abasic site labeled with rhodamine-type fluorophore (TAMRA) at the 5'-end and with non-fluorescent Black Hole Quencher-2 (BHQ-2) at the opposing 3'-end. An increase in the fluorescence intensity due to incision of the abasic site by APE1 was used to measure the enzyme activity.\nBuffer: 50 mM Tris-HCl (pH 7.5) containing 50mM NaCl, 2 mM MgCl2, 1 mM DTT and 0.01% Tween-20.\nBuffer in columns 3 and 4 as negative control (no enzyme).\nSubstrate: 50 nM final concentration of TAMRA/BHQ-2 substrate dispensed throughout the plate.\nEnzyme: 2 nM E. coli EndoIV final concentration in columns 1, 2, 5-48. Column 1 is neutral (100% activity).\nControl: Pintool transfer of control inhibitor NSC-13755 to column 2 of all assay plates. Two-fold, 16 pt dilution in duplicate to produce final concentrations in the 5.75 uM - 0.175 nM range.\nThree uL of enzyme were dispensed to 1536-well Greiner black solid bottom plates. Compounds (23 nL) were transferred via Kalypsys pintool. The plates were incubated for 15 min at room temperature, and then 1 uL of substrate solution was added to start the reaction. The plates were immediately transferred into ViewLux High-throughput CCD imager (Perkin-Elmer) in order to measure the reaction progress in kinetic mode (three reads every 60 seconds) using 525 nm excitation and 598 nm emission fluorescence protocol. The fluorescence intensity difference between the third and the first time points was used to compute reaction progress.", "values": [
      {"molecule": "CC(=O)SC1CC2=CC(=O)CC[C@]2(C)C2CC[C@@]3(C)[C@@H](CC[C@@]34CCC(=O)O4)C12", "note": "(stereo not given in full)", "Potency": "inactive"},
      {"molecule": "C#C[C@]1(O)CC[C@H]2C3CCC4=Cc5oncc5CC4(C)C3CCC21C", "note": "(stereo not given in full)", "Potency": "inactive"},
      {"molecule": "Nc1nc(Cl)nc2c1ncn2[C@@H]1O[C@H](CO)[C@H](O)[C@H]1O", "Potency": "inactive"},
      {"molecule": "N#CC(Cc1ccc(O)c(O)c1)C(=O)N1CCc2ccccc21", "note": "(stereo not given)", "Potency": "inactive"},
      {"molecule": "C[C@H]1c2cccc(O)c2C(O)=C2C(=O)[C@]3(O)C(O)=C(C(N)=O)C(=O)C(N(C)C)[C@@H]3[C@@H](O)C21", "note": "(stereo not given in full)", "Potency": "inactive"},
      {"molecule": "CC(=O)O[C@]1(C(C)=O)CC[C@H]2C3C=C(Cl)C4=CC(=O)[C@@H]5C[C@H]5[C@]4(C)C3CC[C@@]21C", "note": "(stereo not given in full)", "Potency": "inactive"},
      {"molecule": "CC[C@H](C)C(=O)O[C@H]1CCC=C2C=C[C@H](C)[C@H](CC[C@@H]3C[C@H](O)CC(=O)O3)C21", "note": "(stereo not given in full)", "Potency": "inactive"},
      {"molecule": "C[C@]12C[C@H](O)C3[C@@H](CCC4=CC(=O)CC[C@@]43C)[C@@H]1CC[C@@H]2C(=O)CO", "note": "(stereo not given in full)", "Potency": "inactive"},
      {"molecule": "Cc1cc(N)c2ccccc2[n+]1CCCCCCCCCCCCCC[n+]1c(C)cc(N)c2ccccc21", "Potency": "28.2 µM (active)"},
      {"molecule": "CCCCN1CCC(COC(=O)c2cc(Cl)c(N)c3c2OCCO3)CC1", "Potency": "inactive"}
    ]}
  ]
}
